Bioassay records from PubChem BioAssay.
EphB4 ephrin blk – antagonists of human EphB4-ephrin-B2 interaction; AID 720; EphB4 LBD / TNYL-RAW-Alexa532 peptide, fluorescence polarization; inhibition, % at 7 µM; 0.15% of 97,000 active; P54760;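 active = inhibition above the screen-wide mean inhibition plus 3 SD, cut at about 15% in these data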
D1 allo mod – D1 dopamine receptor (human) allosteric modulation; P21728; B-score at 10 µM; 5.9% of 58,000 active; HEK293 D1, CRE-luciferase, dopamine EC30 potentiation; actives deviate in either direction;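 active = luminescence count or its row- and column-corrected plate score outside the 99.7% band of the plate's sample wells, on either side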
hDAT+cocaine – modulates human dopamine transporter uptake under cocaine. 1.3% of 110,000 active. B-score at 10 µM. LLC-PK1 hDAT cells, [14C]-dopamine uptake with cocaine IC80; actives deviate in either direction. Q01959;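 active = Z score or B-score, a plate-position-corrected score, falls beyond the plate's 99.7% confidence bounds, in either direction; inactive = both scores lie inside the 99.7% bounds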
Target sequence (Q01959 whole entry, looked up): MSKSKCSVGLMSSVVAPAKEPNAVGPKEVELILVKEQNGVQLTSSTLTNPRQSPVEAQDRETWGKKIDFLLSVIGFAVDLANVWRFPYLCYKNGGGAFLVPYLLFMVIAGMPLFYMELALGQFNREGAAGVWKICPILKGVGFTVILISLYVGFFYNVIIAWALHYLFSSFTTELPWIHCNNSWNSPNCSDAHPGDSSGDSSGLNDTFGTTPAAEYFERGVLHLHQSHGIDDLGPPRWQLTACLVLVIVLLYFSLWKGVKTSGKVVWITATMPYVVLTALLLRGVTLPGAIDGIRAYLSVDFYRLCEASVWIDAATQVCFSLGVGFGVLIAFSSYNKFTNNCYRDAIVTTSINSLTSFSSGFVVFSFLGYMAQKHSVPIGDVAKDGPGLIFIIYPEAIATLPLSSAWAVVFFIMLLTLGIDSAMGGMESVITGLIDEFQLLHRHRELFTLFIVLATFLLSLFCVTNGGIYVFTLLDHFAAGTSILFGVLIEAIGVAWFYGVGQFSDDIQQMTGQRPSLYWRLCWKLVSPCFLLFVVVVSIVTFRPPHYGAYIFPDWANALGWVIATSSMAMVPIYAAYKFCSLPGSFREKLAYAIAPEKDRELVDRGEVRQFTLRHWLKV
Numbers stand for hits; ! = not confirmed by another sample. Many of the other results were omitted from the sample, so hits are more common in it than they were.

Results for COc1ccccc1NC(=O)CSc1nc2ccccc2cc1Cc1ccccc1 ?
EphB4 ephrin blk: inactive; hDAT+cocaine: inactive

What do the screens show for `c1ccc(-c2nnc(-c3ccccn3)nn2)nc1`?
D1 allo mod: -5.5

Results for CCOC(=O)N1CCN(C(=O)c2ccc3c(=O)n(Cc4ccccc4)c(=S)[nH]c3c2)CC1 ?
EphB4 ephrin blk: inactive; D1 allo mod: inactive; hDAT+cocaine: inactive

What do the screens show for `O=C1c2ccccc2C(=O)c2c1cccc2N1CCOCC1`?
EphB4 ephrin blk: inactive; hDAT+cocaine: inactive

What do the screens show for `CCOC(=O)c1cn2nc(-c3ccc(OCC)cc3)cc2nc1C1CCN(C(=O)OC(C)(C)C)CC1`?
EphB4 ephrin blk: inactive; hDAT+cocaine: inactive

Results for O=C1C(N2CCOCC2)=C(n2nnc3ccccc32)C(=O)c2ccccc21 ?
EphB4 ephrin blk: inactive; hDAT+cocaine: -3.9

What do the screens show for `COc1ccc(C(=O)COC(=O)C(CCCCN2C(=O)C3C4C=CC(C4)C3C2=O)N2C(=O)C3C4C=CC(C4)C3C2=O)cc1` (centres undefined)?
EphB4 ephrin blk: inactive; hDAT+cocaine: inactive

Results for Cc1nc(OCc2ccccc2)c2sc3nc4c(cc3c2n1)COC(C)(C)C4 ?
EphB4 ephrin blk: inactive; hDAT+cocaine: inactive

What do the screens show for `Cn1c(=O)c2c(nc(NCc3ccc4c(c3)OCO4)n2Cc2ccccc2)n(C)c1=O`?
EphB4 ephrin blk: inactive; hDAT+cocaine: inactive

What do the screens show for `O=C(N[C@@H](Cc1ccccc1)C(=O)OCc1ccccc1)c1nc[nH]c1C(=O)NCc1ccccc1`?
hDAT+cocaine: 1.6

What do the screens show for `O=c1[nH]c2ccc(Cl)cc2c(=O)n1Cc1ccco1`?
EphB4 ephrin blk: inactive; hDAT+cocaine: inactive

How did Nc1cc(N)nc(SCCOc2ccccc2F)n1 do in these assays?
D1 allo mod: inactive; hDAT+cocaine: inactive

How did COCCNC(=O)C1=C(N)C(C(=O)Nc2ccc(C)c(S(=O)(=O)N3CCCCC3)c2)SC1=Nc1ccc(C)cc1C (centres undefined) do in these assays?
EphB4 ephrin blk: inactive; hDAT+cocaine: inactive

How did COc1ccc(CNc2nc3c(c(=O)n(Cc4ccc(Br)cc4)c(=O)n3C)n2C)cc1 do in these assays?
EphB4 ephrin blk: inactive; D1 allo mod: -2.7; hDAT+cocaine: inactive

Results for CC(=O)Oc1ccc(NC(=O)CSc2ccccc2)cc1 ?
EphB4 ephrin blk: inactive; D1 allo mod: inactive; hDAT+cocaine: inactive

How did Cc1ccc(C)c2[nH]c(=O)c(CN(CCN3CCCC3)C(=O)Nc3cccc(Cl)c3)cc12 do in these assays?
EphB4 ephrin blk: inactive; D1 allo mod: inactive; hDAT+cocaine: inactive

What do the screens show for `CC(C)(C)[C@H]1C=C(C(=O)O)O[C@@H](OCc2ccc(CO)cc2)C1`?
hDAT+cocaine: inactive

What do the screens show for `CCn1c(COc2ccccc2C)nnc1SCC(=O)CC(=O)Nc1ccccc1OC`?
EphB4 ephrin blk: inactive; D1 allo mod: inactive; hDAT+cocaine: 3.13

How did O=C(Nc1ccc2oc(-c3ccccc3)nc2c1)c1ccc2c(c1)OCCO2 do in these assays?
EphB4 ephrin blk: inactive; D1 allo mod: inactive; hDAT+cocaine: inactive

How did O=C(CSc1nc2ccccc2o1)Nc1nc2c(s1)CCCC2 do in these assays?
D1 allo mod: -2.4

Results for C#CCOCCOCCOCCNc1nc(N2CCN(C(=O)[C@H](CCC(=O)O)n3cc(C(N)[C@H](C)CC)nn3)CC2)nc(N2CCN(C(=O)[C@H](CCC(=O)O)n3cc(C(N)[C@H](C)CC)nn3)CC2)n1 (some centres undefined) ?
hDAT+cocaine: inactive

How did CC(=O)Nc1cccc(-c2csc(Nc3ccccn3)n2)c1 do in these assays?
EphB4 ephrin blk: inactive; hDAT+cocaine: 2.5

What do the screens show for `Cn1c(CN2CCCCC2)c(C#N)c2ccccc21`?
EphB4 ephrin blk: inactive; D1 allo mod: -2.19; hDAT+cocaine: inactive

What do the screens show for `Cc1cc(C(=O)Nc2cccc(C(=O)O)c2)oc1C`?
D1 allo mod: -4.4; hDAT+cocaine: inactive

Results for CCOC(=O)c1nnc(-c2cccs2)nc1NC(C)C ?
EphB4 ephrin blk: inactive; hDAT+cocaine: inactive

Results for O=C(NCCN1CCCC1)c1ccc2c(=O)n(CCc3ccccc3)c(=O)[nH]c2c1 ?
EphB4 ephrin blk: inactive; D1 allo mod: -3.7; hDAT+cocaine: -8.2

How did Cc1ccc(S(=O)(=O)c2cc3c(=O)n4cc(C)ccc4nc3n(CC3CCCO3)c2=N)cc1 (centres undefined) do in these assays?
D1 allo mod: inactive

How did COc1ccc(CCN(C)C(=O)N2CCOCC2)cc1OC do in these assays?
EphB4 ephrin blk: inactive; D1 allo mod: inactive; hDAT+cocaine: inactive

How did O=C(O)c1cnc(-c2ccccc2)nc1Sc1ccc(Cl)cc1Cl do in these assays?
EphB4 ephrin blk: inactive; hDAT+cocaine: inactive
